Consider 19 molecules from PubChem BioAssay (Tox21).

Assay [1] in a line: qHTS assay to identify small molecule agonists of the peroxisome proliferator-activated receptor delta (PPARd) signaling pathway - cell viability counter screen (AID 743211). Also: potency is read from the fitted curve at half-maximal effect; nearly all actives have a fitted effect of over 55% in size. The method, boiled down:
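Counter screen for cytotoxicity run in parallel with the PPARd reporter screen. Beta-lactamase reporter HEK293H cells exposed to compounds 17 h; ATP-based CellTiter-Glo luminescence quantified viability.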

The nature of assay [2]: qHTS assay to identify small molecule antagonists of the peroxisome proliferator-activated receptor delta (PPARd) signaling pathway - cell viability counter screen (AID 743213). Also: potency is read from the fitted curve at half-maximal effect; nearly all actives have a fitted effect of over 50% in size. The method in brief: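 CellTiter-Glo was added to PPARd-bla HEK293H wells following 17 h compound treatment in the presence of 300 nM L165041. Luminescence was recorded after 30 min at room temperature.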

In assay [3] the target is Peroxisome proliferator-activated receptor delta (Homo sapiens) (UniProt Q03181). Briefly: qHTS assay to identify small molecule antagonists of the peroxisome proliferator-activated receptor delta (PPARd) signaling pathway (AID 743215; active = well fitted inhibition curve with a large enough effect in the signal ratio in the repeat runs, not every such curve was filed as active; the % refers to the signal ratio;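 also: cells stimulated with agonist L165041 at 300 nM final during compound exposure; potency is read from the fitted curve at half-maximal effect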). The method, boiled down:
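Antagonist-mode beta-lactamase reporter screen: HEK293H cells with UAS-bla under PPARd control, stimulated by 300 nM L165041 (final) alongside test compound for 17 h at 37 C, then FRET fluorescence after 2 h substrate incubation.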

A short description of assay [4]: qHTS assay to identify small molecule agonists of the farnesoid-X-receptor (FXR) signaling pathway - cell viability counter screen (AID 743218). Also: potency is read from the fitted curve at half-maximal effect; nearly all actives have a fitted effect of over 45% in size. The method, boiled down: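 In GeneBLAzer FXR-UAS-bla HEK 293T cells, compounds act for 16 h at 37 C. Cell viability is then scored in the reporter wells by CellTiter-Glo, 30 min at RT, luminescence.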
The nature of assay [5]: qHTS assay to identify small molecule antagonists of the farnesoid-X-receptor (FXR) signaling pathway - cell viability counter screen (AID 743221; active = well fitted cell-killing curve with a large enough effect in the repeat runs, not every such curve was filed as active; also: potency is read from the fitted curve at half-maximal effect; nearly all actives have a fitted effect of over 50% in size). The method, boiled down:
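Multiplexed counter screen: viability of FXR-bla HEK 293T cells under agonist stimulation by chenodeoxycholic acid (50 uM, final) and test compound for 16 h at 37 C, measured by CellTiter-Glo luminescence in the reporter wells.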

Assay [6] deals with Vitamin D3 receptor (Homo sapiens) (UniProt P11473). Briefly: qHTS assay to identify small molecule agonists of the vitamin D receptor (VDR) signaling pathway (AID 743222; calls by dose curve; also: % is scaled to controls: 0 for no effect and ±100 for the full control effect). The method, boiled down:
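Agonist activity measured in VDR-bla reporter cells. Exposure 16 h, 37C, 5% CO2; detection by B/G FRET substrate, 2 h RT.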

Assay [7] in a line: qHTS assay to identify small molecule agonists of the vitamin D receptor (VDR) signaling pathway - cell viability counter screen (AID 743224). Also: potency is read from the fitted curve at half-maximal effect; nearly all actives have a fitted effect of over 50% in size. The method in brief: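 VDR-bla cell line, quantitative HTS format; 16 h compound incubation (37C, 5% CO2); ATP-based CellTiter-Glo luminescence measured in the reporter assay wells.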
Assay [8] is described as follows: qHTS assay to identify small molecule antagonists of the vitamin D receptor (VDR) signaling pathway - cell viability counter screen (AID 743225). Also: potency is read from the fitted curve at half-maximal effect; nearly all actives have a fitted effect of over 50% in size. The method in brief:
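HEK293T VDR-bla; cpd + 1a,25-(OH)2D3 3 nM final, 16 h 37C/5% CO2; B/G FRET substrate 2 h RT; then CellTiter-Glo 30 min RT, luminescence.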

Assay [9] can be described thus: qHTS assay to identify small molecule antagonists of the retinoid-related orphan receptor gamma (ROR-gamma) signaling pathway - cell viability counter screen (AID 1159520). Also: nearly all actives have a fitted effect of over 50% in size. Also: potency is read from the fitted curve at half-maximal effect. As to activity, negative = cytotoxicity: % is scaled to controls: 0 for no effect and ±100 for the full control effect. The method, boiled down: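 Tet-on ROR gamma CHO cells (1,000/well) were plated 4 hr, given compounds in DMSO for 2 hr at 37 C, then induced with 1 uM final doxycycline for 16 hr. Viability was read as ATP by CellTiter-Glo luminescence after 30 min.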

Assay [10] deals with Nuclear receptor ROR-gamma (Homo sapiens) (UniProt P51449). The experiment in a line: qHTS assay to identify small molecule antagonists of the retinoid-related orphan receptor gamma (ROR-gamma) signaling pathway (AID 1159521). The method, boiled down: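 Cells were plated, rested 4 h at 37 C, exposed to compounds for 2 h, then given 1 uM final doxycycline hyclate to induce RORγ expression. After 16 h, ONE-Glo luminescence from the ROR response element reporter was measured.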

Assay [11] can be described thus: qHTS assay to identify small molecule agonists of the RXR signaling pathway - cell viability counter screen (AID 1159529). Also: nearly all actives have a fitted effect of over 50% in size. Also: potency is read from the fitted curve at half-maximal effect.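 As to activity change, negative = cytotoxicity: HEK 293T cells carrying an RXR-alpha UAS beta-lactamase reporter; series mostly up to about 77 µM; % is scaled to controls: 0 for no effect and ±100 for the full control effect.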 The method in brief:
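Steps: seed RXR-alpha-UAS-bla HEK 293T cells in assay medium containing 2% charcoal-stripped FBS; incubate 5 hr; add compounds in DMSO; incubate 16 hr at 37 C; after the bla read, add CellTiter-Glo and read luminescence at 30 min.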

Assay [12] in a line: qHTS assay to identify small molecule antagonists of the retinoic acid receptor (RAR) signaling pathway (AID 1159552; also: nearly all actives have a fitted effect of over 50% in size; also: potency is read from the fitted curve at half-maximal effect). The method, boiled down:
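Retinol at 1 uM final stimulated RARE-luciferase expression in C3RL4 cells exposed to test compounds for 6 hr at 37 C. Reduced luminescence, read 30 min after detection reagent, indicated pathway antagonism.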

For assay [13], the target named is Vitamin D3 receptor (Homo sapiens) (UniProt P11473). Briefly: qHTS assay to identify small molecule antagonists of the vitamin D receptor (VDR) signaling pathway (AID 743223; active = well fitted inhibition curve with a large enough effect in the signal ratio in the repeat runs, not every such curve was filed as active; the % refers to the signal ratio; also: potency is read from the fitted curve at half-maximal effect). The method, boiled down: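 Cells carrying a VDR-driven beta-lactamase reporter (VDR-bla) were co-treated with compound and 3 nM final 1alpha,25-dihydroxyvitamin D3 for 16 h at 37C; reporter activity was measured as FRET substrate fluorescence after 2 h at room temperature.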

Assay [14] is described as follows: qHTS assay to identify small molecule agonists of the AP-1 signaling pathway - cell viability counter screen (AID 1159525; calls by dose curve; also: nearly all actives have a fitted effect of over 55% in size). The method, boiled down:
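ME-180 AP-1-bla, 2500 cells/well, Opti-MEM + 0.5% dialyzed FBS; overnight 37 °C; cpd 15-pt titration, 5 h 37 °C; CellTiter-Glo 30 min RT; luminescence read; normalised to TOAB and DMSO controls.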

Assay [15] can be described thus: qHTS assay to identify small molecule agonists of the AP-1 signaling pathway (AID 1159526; calls by dose curve; also: % is scaled to controls: 0 for no effect and ±100 for the full control effect).
Assay [16] deals with Retinoic acid receptor RXR-alpha (Homo sapiens) (UniProt P19793). The experiment in a line: qHTS assay to identify small molecule agonists of the RXR signaling pathway (AID 1159527; calls by dose curve; also: % is scaled to controls: 0 for no effect and ±100 for the full control effect; nearly all actives have a fitted effect of over 35% in size). The method in brief: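 Cells plated at 2,000/well, rested 5 hr at 37 C, pin-dosed with DMSO compound solutions, incubated 16 hr, then loaded with B/G FRET substrate for 2 hr at RT before dual-emission fluorescence reading.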

Assay [17] is described as follows: qHTS assay to identify small molecule antagonists of the retinoid acid receptor (RAR) signaling pathway - cell viability counter screen (AID 1159551). Also: % is scaled to controls: 0 for no effect and ±100 for the full control effect; nearly all actives have a fitted effect of over 35% in size. The method in brief: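 Following overnight attachment, C3RL4 reporter cells received DMSO-dissolved compounds and then retinol (1 uM final). Six hours later at 37 C, ATP content was measured by CellTiter-Glo luminescence.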

Records with an inconclusive call do not appear. Unmarked numbers belong to inactive results. Calls of active or inactive are those of the source. Unless noted, calls follow the shape of the dose curve; as a rule, active = well fitted curve in the direction sought with a large enough effect in the repeat runs; inconclusive = weak or mixed curves; inactive = no such curve, though single readings can be large; an effect the other way counts as inactive or inconclusive.

Chain of Vitamin D3 receptor (Homo sapiens) (P11473 whole entry, looked up): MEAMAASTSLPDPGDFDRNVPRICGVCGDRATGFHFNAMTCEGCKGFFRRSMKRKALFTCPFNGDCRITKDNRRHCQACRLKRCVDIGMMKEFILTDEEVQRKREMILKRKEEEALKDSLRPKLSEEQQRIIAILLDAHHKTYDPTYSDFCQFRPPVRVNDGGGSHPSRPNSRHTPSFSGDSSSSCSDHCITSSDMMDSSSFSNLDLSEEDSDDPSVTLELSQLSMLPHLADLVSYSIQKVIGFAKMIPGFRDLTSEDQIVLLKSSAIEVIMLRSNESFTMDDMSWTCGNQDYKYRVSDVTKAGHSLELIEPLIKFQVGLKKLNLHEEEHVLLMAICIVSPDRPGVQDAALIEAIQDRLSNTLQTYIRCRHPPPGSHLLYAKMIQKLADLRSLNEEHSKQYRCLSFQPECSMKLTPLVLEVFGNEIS
Chain of Retinoic acid receptor RXR-alpha (Homo sapiens) (P19793 whole entry, looked up): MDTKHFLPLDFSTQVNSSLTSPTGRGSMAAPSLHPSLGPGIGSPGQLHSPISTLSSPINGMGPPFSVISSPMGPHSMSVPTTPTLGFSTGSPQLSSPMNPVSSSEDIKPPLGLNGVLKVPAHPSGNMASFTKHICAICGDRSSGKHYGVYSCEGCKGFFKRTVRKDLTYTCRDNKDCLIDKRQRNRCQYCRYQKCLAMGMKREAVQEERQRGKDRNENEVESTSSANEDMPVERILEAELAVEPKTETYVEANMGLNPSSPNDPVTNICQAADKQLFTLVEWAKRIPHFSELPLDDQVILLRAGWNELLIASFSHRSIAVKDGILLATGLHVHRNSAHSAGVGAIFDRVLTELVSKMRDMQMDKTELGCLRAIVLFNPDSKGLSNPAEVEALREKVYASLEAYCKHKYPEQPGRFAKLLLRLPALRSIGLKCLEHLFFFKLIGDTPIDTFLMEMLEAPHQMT
Chain of Peroxisome proliferator-activated receptor delta (Homo sapiens) (Q03181 whole entry, looked up): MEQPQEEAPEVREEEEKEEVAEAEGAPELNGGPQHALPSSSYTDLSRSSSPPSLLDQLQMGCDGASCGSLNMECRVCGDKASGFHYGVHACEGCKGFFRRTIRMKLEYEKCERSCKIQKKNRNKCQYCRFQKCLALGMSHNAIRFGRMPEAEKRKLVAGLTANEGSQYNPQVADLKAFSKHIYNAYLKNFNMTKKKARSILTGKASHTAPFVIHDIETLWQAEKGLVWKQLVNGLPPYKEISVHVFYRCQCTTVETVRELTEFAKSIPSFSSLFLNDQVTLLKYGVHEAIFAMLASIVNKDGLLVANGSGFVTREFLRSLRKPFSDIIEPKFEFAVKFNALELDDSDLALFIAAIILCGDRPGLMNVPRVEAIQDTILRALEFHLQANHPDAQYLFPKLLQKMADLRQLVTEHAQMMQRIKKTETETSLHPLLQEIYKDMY

As for `CN1CCN(c2ccccc2/C=C2\SCCN(c3ccc(Cl)c(Cl)c3)C2=O)CC1`, the Potency in assay [1] was 24.5 µM (active); in assay [2], 24.5 µM (active); in assay [3], 21.9 µM (active); in assay [4], 43.6 µM (active); in assay [5], 54.9 µM (active); in [7], 38.9 µM (active). The Potency in assay [8] is 43.6 µM (active); in [9], 68.6 µM (active); in assay [10], 7.7 µM (active); in assay [11], 24.5 µM (active); in assay [12], 48.6 µM (active). Further, in assay [6], the outcome was inactive.

With `N#Cc1nc(Cl)c(Cl)c(Cl)c1Cl`, the Potency is 7.76 µM (active) in [1]; 15.5 µM (active) in assay [2]; 7.76 µM (active) in assay [3]; 13.8 µM (active) in assay [4]; 6.92 µM (active) in assay [13]; 11 µM (active) in [7]. In addition, the Potency in assay [8] was 19.5 µM (active); in assay [9] it was 1.93 µM (active); in assay [10], 2.73 µM (active). For the same molecule, the result in assay [6] was inactive.

With `CCNc1nc(NC(C)(C)C)nc(OC)n1`, the Potency result in assay [9], in [14], in assay [15], in assay [16], in [11] and in [17] was “inactive” throughout. In addition, the Potency result in assay [12] is “inactive”.

`Cc1ccc2n[nH]nc2c1`: the Potency result in assay [9], in [14], in [15] and in assay [16] was “inactive” each time.

Consider `C=CC(C)(C)O`, for which the Potency result in [9], in assay [14], in assay [15], in [16], in assay [11] and in assay [17] was “inactive” each time.

On to `C=C1CC[C@H]2O[C@]2(C)CC[C@@H]2[C@@H]1CC2(C)C`, for which the Potency entry in assay [9], in assay [14], in assay [15], in assay [16] and in [17] was “inactive” in each case.

As to `CCc1cccc(CC)c1`, the Potency result in [9], in [14], in assay [15], in [16], in assay [11] and in [17] was “inactive” each time. For the same molecule, the Potency entry in assay [12] is “inactive”.

On to `Oc1ccc(C2(c3ccc(O)c(C4CCCCC4)c3)CCCCC2)cc1C1CCCCC1`, for which the Potency in assay [9] is 24.3 µM (active); in assay [10], 17.2 µM (active); in assay [11], 19.5 µM (active); in assay [12] it was 27.3 µM (active).

In the case of `O=C1OCc2ccccc21`, the Potency result in assay [9], in [14], in assay [15], in [16], in [11] and in [17] was “inactive” throughout.

Turning to `O=C(Cl)c1ccc(Cl)cc1Cl`, the Potency in assay [9] is 61.1 µM (active). The Potency entry in [14], in assay [15], in [16], in assay [11], in [17] and in assay [12] was “inactive” throughout.

Consider `C=CC(=O)OCCOC1C2CCC1C1CC=CC12` (stereo not drawn), for which, in assay [9], the activity, negative = cytotoxicity is 1.32% [at 19 µM]. The viability change, negative = cytotoxic in assay [14] was -20.2% [at 15.8 µM]. Besides, in assay [15], the activation was -3.6% [at 15.8 µM]. Moreover, the activity change, negative = cytotoxicity was -24% [at 15.8 µM] in assay [11] and -0.0183% [at 19 µM] in assay [17].

For `c1ccc(-c2ccccc2-c2ccccc2)cc1`, the Potency result in assay [9], in assay [14], in [17] and in assay [12] was “inactive” throughout. The Potency in assay [11] is 43.6 µM (active).

In the case of `COC(=O)c1ccc([N+](=O)[O-])cc1`, the Potency result in assay [9], in [14], in assay [15], in assay [16], in assay [17] and in [12] was “inactive” each time.

Consider `Cn1c(=O)[nH]c2ncn(C)c2c1=O`, for which the Potency result in assay [9], in [14], in assay [15], in assay [16], in [17] and in [12] was “inactive” in each case.

As to `C=C(C)CCO`, the Potency entry in assay [9], in [14], in [16], in assay [11] and in assay [17] was “inactive” each time.

For `CC(C)C(=O)C(C)C`, the Potency result in assay [9], in assay [14], in assay [15], in [11], in [17] and in assay [12] was “inactive” each time.

As for `CCc1cccc(C)c1N(C(=O)CS(=O)(=O)O)C(C)COC` (stereo not drawn), the Potency entry in assay [9], in assay [14], in assay [16], in assay [11], in assay [17] and in assay [12] was “inactive” in each case.

In the case of `CCc1c(C)cc(N)c(CC)c1N`, the Potency entry in assay [9], in assay [14], in assay [16], in assay [11] and in assay [17] was “inactive” each time.

Turning to `Nc1ccc(Oc2cccc(Oc3ccc(N)cc3)c2)cc1`, the Potency entry in [9], in assay [14], in assay [15], in assay [11] and in assay [17] was “inactive” each time. Moreover, the Potency in [12] was 24.3 µM (active).
